# Inconclusive results are not listed. Where a call stands in place of a potency, no number is given. Activity calls are given as the source filed them. The call rests on the fitted dose curve; in most records, active means well fitted curve in the direction sought with a large enough effect; inconclusive means small, poorly fitted or top-dose-only effect, or another doubt; inactive means no such curve, though single readings can be large; an effect the other way counts as inactive or inconclusive.
# Target: Rap guanine nucleotide exchange factor 4 (Homo sapiens) (UniProt Q8WZA2)
# Assay: Confirmatory qHTS for agonist of cAMP-regulated guanine nucleotide exchange factor 4 (EPAC2) (AID 1645884);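 further: nucleotide exchange releases bodipy-GDP from Rap1 and this lowers its fluorescence; nearly all actives have a fitted effect of over 65% in size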
# Settings: EPAC2 GEF activity, Rap1B-BODIPY-GDP fluorescence; series mostly up to 154 µM
# Potency means the concentration at half of the fitted maximal effect.
# Rap guanine nucleotide exchange factor 4 (Homo sapiens), sequence (Q8WZA2 whole entry, looked up): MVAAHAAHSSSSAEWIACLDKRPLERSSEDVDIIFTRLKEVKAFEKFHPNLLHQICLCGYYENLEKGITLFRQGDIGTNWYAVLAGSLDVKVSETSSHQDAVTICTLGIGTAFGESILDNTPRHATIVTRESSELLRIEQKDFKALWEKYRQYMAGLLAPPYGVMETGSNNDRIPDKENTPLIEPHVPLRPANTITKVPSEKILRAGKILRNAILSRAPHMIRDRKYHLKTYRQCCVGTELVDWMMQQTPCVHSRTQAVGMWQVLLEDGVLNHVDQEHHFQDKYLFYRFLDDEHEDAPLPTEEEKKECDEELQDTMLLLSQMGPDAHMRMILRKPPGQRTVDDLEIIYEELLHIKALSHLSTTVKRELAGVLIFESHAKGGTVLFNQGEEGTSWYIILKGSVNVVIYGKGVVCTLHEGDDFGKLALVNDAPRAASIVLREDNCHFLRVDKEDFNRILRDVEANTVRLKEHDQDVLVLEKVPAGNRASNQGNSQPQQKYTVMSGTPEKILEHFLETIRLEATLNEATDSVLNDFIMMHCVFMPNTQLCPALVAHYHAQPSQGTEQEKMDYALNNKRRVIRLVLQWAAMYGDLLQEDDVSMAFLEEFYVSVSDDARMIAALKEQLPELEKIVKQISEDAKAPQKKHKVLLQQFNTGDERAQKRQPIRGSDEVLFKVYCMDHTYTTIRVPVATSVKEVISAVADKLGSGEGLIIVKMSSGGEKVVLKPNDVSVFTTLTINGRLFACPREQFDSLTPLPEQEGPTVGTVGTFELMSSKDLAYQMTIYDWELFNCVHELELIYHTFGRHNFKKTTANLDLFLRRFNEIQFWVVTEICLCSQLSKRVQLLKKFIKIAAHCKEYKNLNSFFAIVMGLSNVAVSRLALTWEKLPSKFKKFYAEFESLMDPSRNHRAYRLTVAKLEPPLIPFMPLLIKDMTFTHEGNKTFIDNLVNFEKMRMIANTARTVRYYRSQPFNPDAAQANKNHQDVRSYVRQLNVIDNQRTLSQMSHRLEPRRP
row,SMILES,Potency
1,COc1ccc(C(=O)O)c(O)c1OC,inactive
2,COc1c(-c2ccc(O)c(O)c2)oc2cc(O)cc(O)c2c1=O,inactive
3,CCOC(=O)c1c(C)cc(OC)cc1O,inactive
4,O=C(c1cccc(F)c1)N1CCC[C@@]2(CCN(C(c3ccccc3)c3ccccc3)C2)C1,inactive
5,CC(=O)Oc1ccc2c(c1C(C)C)CCC1C(C)(C)CCC[C@@]21C (some centres undefined),inactive
6,COC(=O)CCCOc1ccc(Cl)cc1Cl,inactive
7,NCC1OC(n2cnc3c(=O)[nH]c(N)nc32)C(O)C1O (centres undefined),inactive
8,Nc1nc2n[nH]nc2c(=O)[nH]1,inactive
9,CC(=O)OC1CC2C(C)(C)CCC(=O)[C@@]2(C)C2CC[C@@]3(C)C(c4ccoc4)OC(=O)C4OC43[C@]12C (some centres undefined),inactive
10,O=c1cc(-c2ccc(O)c(O)c2)oc2cc(OC3OC(CO)C(O)C(O)C3O)cc(O)c12 (centres undefined),inactive
11,C=CC(C1=CC(=O)C(OC)=CC1=O)c1ccccc1 (centres undefined),inactive
12,COc1ccccc1CNc1ncnc2ccc(-c3cccnc3)cc12,inactive
13,CC1(C)C(O)CC[C@]2(C)C1CC[C@@]1(C)C2C(=O)C=C2[C@@H]3C[C@@](C)(C(=O)O)CC[C@@]3(C)CCC21C (some centres undefined),inactive
14,O=c1c(-c2ccccc2)coc2cc(O)cc(O)c12,inactive
15,COC(=O)c1c(OC)cc2c(c1C)Oc1c(Cl)c(OC(C)=O)c(Cl)c(C)c1C(=O)O2,inactive
16,COc1ccc2c(c1)OCc1c-2oc2cc(OC)ccc12,inactive
17,Cc1ccccc1-c1ccc2ncnc(N(C)Cc3ccco3)c2c1,inactive
18,O=c1c(O)c(-c2ccc(O)c(O)c2)oc2c(OC3OC(CO)C(O)C(O)C3O)c(O)cc(O)c12 (centres undefined),inactive
19,CN(Cc1ccco1)c1nc(-c2cccc(C#N)c2)nc2ccccc12,inactive

row,SMILES,Potency
1,COc1ccc(-c2nc3cnc(Nc4cccc(OC)c4)nc3n(CCC#N)c2=O)cc1,70.6 µM (active)
2,CC1=CC2C(CC1=O)C(C)=CCC2C(C)C (centres undefined),inactive
3,CC1(C)C=CC(=O)[C@]2(C)C1CC(=O)[C@]1(C)C2CC[C@@]2(C)C(c3ccoc3)OC(=O)C3OC321 (some centres undefined),inactive
4,COc1ccc2c(c1)[C@@]1(C)CCC[C@](C)(CO)C1CC2 (some centres undefined),inactive
5,COc1ccc2c(c1)OCC(Cc1ccc(OC)c(OC(C)=O)c1)C2=O (centres undefined),inactive
6,CC(=O)OC1CCC23CC1(C)CCC2C(C)(C)CC3OC(C)=O (centres undefined),inactive
7,C#C[C@]1(OC(C)=O)CCC2C3CCC4=CC(=O)CCC4C3CC[C@]21C (some centres undefined),inactive
8,COC(=O)c1c(OC)cc2c(c1C)Oc1c(Cl)c(O)c(Cl)c(C)c1C(=O)O2,inactive
9,CN(Cc1ccco1)c1nc(-c2ccccc2Cl)nc2ccccc12,inactive
10,O=C1CC[C@@]23/C=C/C(=O)NCCCCNCCCNC(=O)/C=C/c4ccc(c2c4)OC3C1 (some centres undefined),inactive
11,O=C(O)c1cc(O)c2c(c1)C(=O)c1cc(O)cc(O)c1C2=O,inactive
12,COc1ccc2c(c1)OC/C(=C/c1ccc(O)c(O)c1)C2=O,inactive
13,CC(=O)OC1CC[C@]2(C)C(CC(OC(C)=O)[C@@]3(C)C4=CC(=O)OC(c5ccoc5)[C@]4(C)CCC23)C1(C)C (some centres undefined),inactive
14,N#C/C(=C\c1ccc(O)c(O)c1)C(=O)NCCCCc1ccccc1,inactive
15,COc1cccc(-c2cncnc2NCc2ccc(OC)cc2OC)c1,inactive
16,CC(=O)Oc1ccc2c(c1)CCC1C2CC[C@]2(C)C(OC(C)=O)CCC12 (some centres undefined),inactive
17,COc1cc(-c2coc3cc(OCc4ccccc4)c(OC)c(O)c3c2=O)cc(O)c1OC,inactive
18,COc1cc(C/C=C/c2ccccc2)c(OC)cc1O,inactive
19,N[C@H](C(=O)O)C(O)C(O)C(O)CO (some centres undefined),inactive

# Target: Rap guanine nucleotide exchange factor 4 (Homo sapiens) (UniProt Q8WZA2)
# Assay: Confirmatory qHTS for antagonist of cAMP-regulated guanine nucleotide exchange factor 4 (EPAC2) (AID 1645885); further: nearly all actives have a fitted effect of over 25% in size
# Settings: EPAC2 Rap1B-BODIPY-GDP exchange fluorescence, biochemical; series mostly up to 114 µM
row,SMILES,Potency
1,COc1ccc(C(=O)O)c(O)c1OC,inactive
2,COc1c(-c2ccc(O)c(O)c2)oc2cc(O)cc(O)c2c1=O,inactive
3,O=C(c1cccc(F)c1)N1CCC[C@@]2(CCN(C(c3ccccc3)c3ccccc3)C2)C1,inactive
4,CC(=O)Oc1ccc2c(c1C(C)C)CCC1C(C)(C)CCC[C@@]21C (some centres undefined),inactive
5,NCC1OC(n2cnc3c(=O)[nH]c(N)nc32)C(O)C1O (centres undefined),inactive
6,Nc1nc2n[nH]nc2c(=O)[nH]1,inactive
7,CC(=O)OC1CC2C(C)(C)CCC(=O)[C@@]2(C)C2CC[C@@]3(C)C(c4ccoc4)OC(=O)C4OC43[C@]12C (some centres undefined),inactive
8,O=c1cc(-c2ccc(O)c(O)c2)oc2cc(OC3OC(CO)C(O)C(O)C3O)cc(O)c12 (centres undefined),inactive
9,C=CC(C1=CC(=O)C(OC)=CC1=O)c1ccccc1 (centres undefined),31.2 µM (active)
10,CC1(C)C(O)CC[C@]2(C)C1CC[C@@]1(C)C2C(=O)C=C2[C@@H]3C[C@@](C)(C(=O)O)CC[C@@]3(C)CCC21C (some centres undefined),4.94 µM (active)
11,O=c1c(-c2ccccc2)coc2cc(O)cc(O)c12,inactive
12,COC(=O)c1c(OC)cc2c(c1C)Oc1c(Cl)c(OC(C)=O)c(Cl)c(C)c1C(=O)O2,11.1 µM (active)
13,COc1ccc2c(c1)OCc1c-2oc2cc(OC)ccc12,inactive
14,Cc1ccccc1-c1ccc2ncnc(N(C)Cc3ccco3)c2c1,31.2 µM (active)
15,O=c1c(O)c(-c2ccc(O)c(O)c2)oc2c(OC3OC(CO)C(O)C(O)C3O)c(O)cc(O)c12 (centres undefined),inactive
16,CN(Cc1ccco1)c1nc(-c2cccc(C#N)c2)nc2ccccc12,inactive

row,SMILES,Potency
1,COc1ccc(-c2nc3cnc(Nc4cccc(OC)c4)nc3n(CCC#N)c2=O)cc1,inactive
2,CC1=CC2C(CC1=O)C(C)=CCC2C(C)C (centres undefined),39.3 µM (active)
3,CC1(C)C=CC(=O)[C@]2(C)C1CC(=O)[C@]1(C)C2CC[C@@]2(C)C(c3ccoc3)OC(=O)C3OC321 (some centres undefined),inactive
4,COc1ccc2c(c1)[C@@]1(C)CCC[C@](C)(CO)C1CC2 (some centres undefined),39.3 µM (active)
5,CC(=O)OC1CCC23CC1(C)CCC2C(C)(C)CC3OC(C)=O (centres undefined),39.3 µM (active)
6,COC(=O)c1c(OC)cc2c(c1C)Oc1c(Cl)c(O)c(Cl)c(C)c1C(=O)O2,8.79 µM (active)
7,O=C1CC[C@@]23/C=C/C(=O)NCCCCNCCCNC(=O)/C=C/c4ccc(c2c4)OC3C1 (some centres undefined),inactive
8,O=C(O)c1cc(O)c2c(c1)C(=O)c1cc(O)cc(O)c1C2=O,inactive
9,COc1ccc2c(c1)OC/C(=C/c1ccc(O)c(O)c1)C2=O,inactive
10,COc1cccc(-c2nc(Nc3ccncc3)c3ccccc3n2)c1,inactive
11,COc1cccc(-c2cncnc2NCc2ccc(OC)cc2OC)c1,44.1 µM (active)
12,CC(=O)Oc1ccc2c(c1)CCC1C2CC[C@]2(C)C(OC(C)=O)CCC12 (some centres undefined),inactive
13,COc1cc(-c2coc3cc(OCc4ccccc4)c(OC)c(O)c3c2=O)cc(O)c1OC,inactive
14,COc1cc(C/C=C/c2ccccc2)c(OC)cc1O,inactive
15,N[C@H](C(=O)O)C(O)C(O)C(O)CO (some centres undefined),inactive
